Assays:
Assay in all cases: log2 ratio of Biotin-Ahx-Ub-VS probe labelling (fragment/DMSO); higher = less target engagement (more negative = stronger competition), active = hit call of the paper (q ≤ 0.05, log2 ratio ≤ -1)
Conditions in all cases: compound concentration: 200 uM; treatment time: 3 h
USP19 = target: T1, USP19 (UniProt O94966)
T1 sequence (whole entry): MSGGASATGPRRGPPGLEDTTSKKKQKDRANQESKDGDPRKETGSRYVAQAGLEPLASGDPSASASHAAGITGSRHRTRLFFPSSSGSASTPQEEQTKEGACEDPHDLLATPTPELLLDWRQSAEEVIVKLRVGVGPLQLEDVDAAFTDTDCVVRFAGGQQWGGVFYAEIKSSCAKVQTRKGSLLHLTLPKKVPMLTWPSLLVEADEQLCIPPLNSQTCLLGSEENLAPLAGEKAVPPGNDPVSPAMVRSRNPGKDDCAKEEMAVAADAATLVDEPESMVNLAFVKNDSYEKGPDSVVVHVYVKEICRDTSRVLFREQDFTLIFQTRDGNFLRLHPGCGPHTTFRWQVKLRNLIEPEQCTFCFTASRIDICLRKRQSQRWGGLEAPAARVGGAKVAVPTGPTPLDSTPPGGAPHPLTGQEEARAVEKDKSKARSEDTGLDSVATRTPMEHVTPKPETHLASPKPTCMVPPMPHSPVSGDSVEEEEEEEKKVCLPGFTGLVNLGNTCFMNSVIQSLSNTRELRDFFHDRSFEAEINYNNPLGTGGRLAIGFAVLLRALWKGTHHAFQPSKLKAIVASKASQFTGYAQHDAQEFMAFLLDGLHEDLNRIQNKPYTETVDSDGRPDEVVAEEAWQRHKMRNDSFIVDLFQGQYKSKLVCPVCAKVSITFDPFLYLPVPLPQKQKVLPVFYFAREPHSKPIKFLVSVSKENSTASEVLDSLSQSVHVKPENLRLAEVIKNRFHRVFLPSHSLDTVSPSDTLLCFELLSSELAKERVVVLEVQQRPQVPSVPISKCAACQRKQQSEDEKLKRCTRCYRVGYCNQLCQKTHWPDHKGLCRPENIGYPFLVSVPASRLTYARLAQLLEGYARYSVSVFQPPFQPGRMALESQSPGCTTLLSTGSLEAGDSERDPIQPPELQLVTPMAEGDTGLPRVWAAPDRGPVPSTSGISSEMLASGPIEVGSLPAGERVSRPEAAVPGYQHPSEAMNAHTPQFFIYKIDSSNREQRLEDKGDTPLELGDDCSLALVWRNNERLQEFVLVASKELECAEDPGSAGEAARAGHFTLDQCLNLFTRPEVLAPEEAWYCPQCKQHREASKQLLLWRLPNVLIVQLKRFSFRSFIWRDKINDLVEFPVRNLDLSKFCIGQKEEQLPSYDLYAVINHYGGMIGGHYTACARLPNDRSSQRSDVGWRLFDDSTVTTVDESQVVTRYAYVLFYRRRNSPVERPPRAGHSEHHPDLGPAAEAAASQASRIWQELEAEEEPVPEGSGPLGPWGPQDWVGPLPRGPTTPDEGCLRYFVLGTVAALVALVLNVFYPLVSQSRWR
In short: (§1)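 Each value is an average log2 ratio of fragment to vehicle, tested by unpaired t-test. The underlying Spectronaut label-free quantities were global-median-normalised, and only proteins with ≥2 unique peptides were included. Triplicate HEK293T lysate samples (495 µg) were exposed to fragment at 200 µM or vehicle for 3 h, then to Biotin-Ahx-Ub-VS at 0.5 µM final for 1 h, before NeutrAvidin enrichment of labelled DUBs, LysC and trypsin digestion, and diaPASEF LC-MS/MS.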

USP24 = USP24 (UniProt Q9UPU5)
In short: as §1

USP25 = target: T2, USP25 (UniProt Q9UHP3)
T2 sequence (whole entry): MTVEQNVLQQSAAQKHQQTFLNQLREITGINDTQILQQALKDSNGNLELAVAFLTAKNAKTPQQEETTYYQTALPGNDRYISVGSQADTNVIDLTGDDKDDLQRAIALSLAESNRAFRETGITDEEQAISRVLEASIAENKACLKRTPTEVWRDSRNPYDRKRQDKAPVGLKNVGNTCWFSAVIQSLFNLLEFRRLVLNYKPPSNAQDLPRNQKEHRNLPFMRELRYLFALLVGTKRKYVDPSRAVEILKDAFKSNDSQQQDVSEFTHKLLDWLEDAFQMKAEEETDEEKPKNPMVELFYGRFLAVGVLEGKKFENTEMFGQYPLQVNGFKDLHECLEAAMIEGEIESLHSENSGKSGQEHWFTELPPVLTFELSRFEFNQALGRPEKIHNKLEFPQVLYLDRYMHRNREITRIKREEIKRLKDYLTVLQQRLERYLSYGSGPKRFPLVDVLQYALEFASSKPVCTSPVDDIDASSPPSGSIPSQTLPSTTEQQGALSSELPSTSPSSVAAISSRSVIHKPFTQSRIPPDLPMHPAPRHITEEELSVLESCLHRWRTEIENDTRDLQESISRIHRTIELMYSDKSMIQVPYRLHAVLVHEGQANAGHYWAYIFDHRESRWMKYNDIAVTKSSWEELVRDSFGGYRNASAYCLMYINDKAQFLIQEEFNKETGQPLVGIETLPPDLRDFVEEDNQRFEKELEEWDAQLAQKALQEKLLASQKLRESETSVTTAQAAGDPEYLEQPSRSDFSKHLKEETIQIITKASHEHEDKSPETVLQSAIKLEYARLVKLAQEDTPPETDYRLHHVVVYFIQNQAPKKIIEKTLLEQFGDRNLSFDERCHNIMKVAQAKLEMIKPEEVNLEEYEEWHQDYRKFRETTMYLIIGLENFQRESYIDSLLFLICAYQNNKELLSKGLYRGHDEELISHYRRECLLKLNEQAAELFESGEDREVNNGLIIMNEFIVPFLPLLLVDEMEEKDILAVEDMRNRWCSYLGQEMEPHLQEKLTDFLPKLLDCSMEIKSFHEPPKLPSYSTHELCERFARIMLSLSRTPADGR
In short: as §1

USP28 = target: T3, USP28 (UniProt Q96RU2)
T3 sequence (whole entry): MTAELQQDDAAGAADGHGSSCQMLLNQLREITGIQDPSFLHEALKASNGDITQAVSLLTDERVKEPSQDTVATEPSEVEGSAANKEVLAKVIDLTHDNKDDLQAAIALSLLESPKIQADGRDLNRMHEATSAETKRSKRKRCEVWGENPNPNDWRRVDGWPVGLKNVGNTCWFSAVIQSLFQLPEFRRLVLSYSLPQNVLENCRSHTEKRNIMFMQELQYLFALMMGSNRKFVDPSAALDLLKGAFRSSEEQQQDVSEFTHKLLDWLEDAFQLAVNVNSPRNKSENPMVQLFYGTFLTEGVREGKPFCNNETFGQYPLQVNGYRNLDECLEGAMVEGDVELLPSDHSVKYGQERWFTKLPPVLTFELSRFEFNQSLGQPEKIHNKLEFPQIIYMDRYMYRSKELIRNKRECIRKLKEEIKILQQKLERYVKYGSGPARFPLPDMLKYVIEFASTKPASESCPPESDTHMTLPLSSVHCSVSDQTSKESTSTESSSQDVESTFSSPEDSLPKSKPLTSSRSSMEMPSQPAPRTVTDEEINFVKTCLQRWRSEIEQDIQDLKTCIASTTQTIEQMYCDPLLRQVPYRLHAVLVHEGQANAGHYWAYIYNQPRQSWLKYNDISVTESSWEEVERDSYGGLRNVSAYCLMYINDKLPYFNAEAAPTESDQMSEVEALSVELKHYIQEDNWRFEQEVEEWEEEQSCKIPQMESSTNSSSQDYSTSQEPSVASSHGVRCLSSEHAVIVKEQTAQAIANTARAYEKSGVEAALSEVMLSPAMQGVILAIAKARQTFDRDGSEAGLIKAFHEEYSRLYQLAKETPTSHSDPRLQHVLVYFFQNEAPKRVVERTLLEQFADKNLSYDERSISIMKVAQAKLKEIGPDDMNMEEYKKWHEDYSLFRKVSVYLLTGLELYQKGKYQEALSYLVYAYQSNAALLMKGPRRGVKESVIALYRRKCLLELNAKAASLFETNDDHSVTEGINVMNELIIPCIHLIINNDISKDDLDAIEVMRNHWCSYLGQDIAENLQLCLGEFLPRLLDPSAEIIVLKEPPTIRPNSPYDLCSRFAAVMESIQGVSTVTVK
In short: as §1

Measured: log2 ratio of Biotin-Ahx-Ub-VS probe labelling

USP24, sequence (Q9UPU5 whole entry): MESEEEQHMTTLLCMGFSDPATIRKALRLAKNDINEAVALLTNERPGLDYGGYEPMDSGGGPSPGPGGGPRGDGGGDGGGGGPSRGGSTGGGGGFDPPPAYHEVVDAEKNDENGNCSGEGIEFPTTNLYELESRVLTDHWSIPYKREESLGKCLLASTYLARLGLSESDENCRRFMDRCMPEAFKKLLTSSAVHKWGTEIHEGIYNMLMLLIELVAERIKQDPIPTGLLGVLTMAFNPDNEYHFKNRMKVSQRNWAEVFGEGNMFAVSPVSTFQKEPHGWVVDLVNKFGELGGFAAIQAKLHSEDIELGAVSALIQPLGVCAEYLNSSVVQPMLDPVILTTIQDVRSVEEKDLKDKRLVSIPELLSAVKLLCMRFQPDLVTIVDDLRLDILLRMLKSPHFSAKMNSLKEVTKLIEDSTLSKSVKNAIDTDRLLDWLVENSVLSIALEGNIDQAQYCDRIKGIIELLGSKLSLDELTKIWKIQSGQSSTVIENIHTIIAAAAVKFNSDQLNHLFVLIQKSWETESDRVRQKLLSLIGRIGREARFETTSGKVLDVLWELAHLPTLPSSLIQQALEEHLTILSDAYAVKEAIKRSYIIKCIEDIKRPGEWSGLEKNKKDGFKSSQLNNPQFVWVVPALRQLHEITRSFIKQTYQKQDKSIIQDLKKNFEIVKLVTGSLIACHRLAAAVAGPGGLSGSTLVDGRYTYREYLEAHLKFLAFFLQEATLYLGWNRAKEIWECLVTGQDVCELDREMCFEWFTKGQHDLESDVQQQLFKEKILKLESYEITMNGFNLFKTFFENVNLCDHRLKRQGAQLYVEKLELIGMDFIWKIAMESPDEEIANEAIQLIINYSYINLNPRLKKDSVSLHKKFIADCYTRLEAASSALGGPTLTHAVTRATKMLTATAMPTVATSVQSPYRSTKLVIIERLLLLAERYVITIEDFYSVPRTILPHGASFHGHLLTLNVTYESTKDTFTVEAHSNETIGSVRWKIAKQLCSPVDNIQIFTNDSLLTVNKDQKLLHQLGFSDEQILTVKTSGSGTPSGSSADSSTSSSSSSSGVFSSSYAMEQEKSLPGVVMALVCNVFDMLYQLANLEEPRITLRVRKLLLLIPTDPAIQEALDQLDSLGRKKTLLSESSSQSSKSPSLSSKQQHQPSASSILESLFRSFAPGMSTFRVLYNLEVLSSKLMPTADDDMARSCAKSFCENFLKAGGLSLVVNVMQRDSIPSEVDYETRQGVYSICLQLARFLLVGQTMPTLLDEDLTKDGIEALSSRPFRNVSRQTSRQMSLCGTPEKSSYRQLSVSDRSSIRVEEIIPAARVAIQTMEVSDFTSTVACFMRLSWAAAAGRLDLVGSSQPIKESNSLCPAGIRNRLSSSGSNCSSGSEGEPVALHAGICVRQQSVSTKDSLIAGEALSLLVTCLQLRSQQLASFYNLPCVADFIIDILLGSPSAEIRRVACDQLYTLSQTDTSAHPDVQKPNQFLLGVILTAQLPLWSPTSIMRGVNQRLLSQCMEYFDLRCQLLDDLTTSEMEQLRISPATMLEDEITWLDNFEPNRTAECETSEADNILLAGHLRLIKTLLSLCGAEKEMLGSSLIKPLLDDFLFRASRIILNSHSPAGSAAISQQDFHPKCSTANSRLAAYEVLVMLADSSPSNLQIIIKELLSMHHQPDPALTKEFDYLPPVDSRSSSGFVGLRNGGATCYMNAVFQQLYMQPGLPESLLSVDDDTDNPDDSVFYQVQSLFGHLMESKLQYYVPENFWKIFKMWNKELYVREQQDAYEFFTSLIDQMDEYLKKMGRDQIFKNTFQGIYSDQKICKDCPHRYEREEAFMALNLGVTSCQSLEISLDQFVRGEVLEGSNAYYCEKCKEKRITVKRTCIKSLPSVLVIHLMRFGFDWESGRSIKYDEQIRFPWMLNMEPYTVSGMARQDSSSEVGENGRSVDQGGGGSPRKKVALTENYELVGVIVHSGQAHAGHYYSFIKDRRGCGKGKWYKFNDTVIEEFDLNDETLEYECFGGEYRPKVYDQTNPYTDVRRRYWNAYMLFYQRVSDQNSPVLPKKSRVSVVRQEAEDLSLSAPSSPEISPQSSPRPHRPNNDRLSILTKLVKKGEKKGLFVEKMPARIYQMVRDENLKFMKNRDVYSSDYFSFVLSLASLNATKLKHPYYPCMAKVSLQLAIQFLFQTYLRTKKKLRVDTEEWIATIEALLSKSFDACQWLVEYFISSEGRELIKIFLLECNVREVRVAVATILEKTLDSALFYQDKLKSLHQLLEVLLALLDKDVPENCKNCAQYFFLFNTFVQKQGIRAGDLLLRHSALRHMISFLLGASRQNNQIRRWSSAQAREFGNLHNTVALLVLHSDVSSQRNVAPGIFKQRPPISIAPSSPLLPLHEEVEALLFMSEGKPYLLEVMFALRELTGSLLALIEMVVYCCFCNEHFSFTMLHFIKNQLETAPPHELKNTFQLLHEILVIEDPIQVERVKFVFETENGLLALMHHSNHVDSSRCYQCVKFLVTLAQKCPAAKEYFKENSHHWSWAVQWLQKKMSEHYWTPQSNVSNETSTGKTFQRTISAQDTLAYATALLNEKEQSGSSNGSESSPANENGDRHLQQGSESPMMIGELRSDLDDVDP

Cc1ncc2c(n1)CCN(C(=O)CCl)C2
inactive: USP19 -0.479 | USP24 -0.198 | USP25 -0.361 | USP28 -0.688

From the supplement of paper PMC11732987, “Enantioselective OTUD7B fragment discovery through chemoproteomics screening and high-throughput optimisation” (Communications Chemistry, 2025)
